# Assay results: PubChem BioAssay (NCI)
# The panel holds about 83,000 compounds, 20% with a hit somewhere; the sample as a whole holds those more often.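 Growth was measured after 48 h exposure to one concentration of compound in 96-well plates. Values under 10 count as active.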 Activity calls are given as the source filed them.
# Test system: MDA-MB-468 breast
# Test: NCI-60 one-dose screen, 48 h (100 = growth as untreated, 0 = no growth, -100 = all killed)
# Conditions: 10 µM unless noted
row,Structure (SMILES),growth
1,Cc1c(C(N)=O)sc2ncn(CC(=O)Nc3ccc(Cl)cc3)c(=O)c12,92.1% (inactive)
2,Cn1c(=O)c2c(nc(N3CCCC3)n2C)n(C)c1=O,99.5% (inactive)
3,COc1ccc(-c2cnnn2-c2nonc2-n2cccc2)cc1,4.28% (active)
4,CCOC(=O)c1c2c(c(C)n1Cc1ccc(OC)cc1)-c1oncc1CC2,97.8% (inactive)
5,N#CC1=C(N)Oc2c(sc3c(F)cccc23)C1c1ccc(F)cc1 (stereo not given),26.5% (inactive)
6,COCC(N)=O,101% (inactive)
7,Cc1ccc(C(C)C)c(OCc2ccc(C(=O)N/N=C/c3cccc(O)c3O)cc2)c1,75.7% (inactive)
8,C=C[C@@H]1C[C@H](O)Cc2ccccc2N1,123% (inactive)
9,COC(=O)CNC(=O)[C@]12CCC(C)(C)C[C@H]1C1=CC[C@@H]3[C@@]4(C)Cc5c([nH]c6ccccc56)C(C)(C)[C@@H]4CC[C@@]3(C)[C@]1(C)CC2,102% (inactive)
10,COc1ccc(/C=C2\CCC/C(=C\c3ccc(OC)c(OC)c3)C2=O)cc1OC,-16.6% (active)
11,CCOC(=O)c1c2c(n3ccccc13)C(=O)c1ncccc1C2=O,80.8% (inactive)
12,COc1ccc(-c2n[nH]c(=O)c3nc(NC(=S)Nc4ccc(Oc5ccccc5)cc4)sc23)cc1,98% (inactive)
13,CCCCN(C(=O)CC)c1ccccc1,106% (inactive)
14,COc1ccc(-c2nc3c(N)c(CO)c(C)nc3o2)cc1,67.5% (inactive)
15,COc1cc(C2CC(c3ccc(Nc4nc(NCCO)nc(NCCO)n4)cc3)=NN2c2cc(Cl)cc(Cl)c2)cc(OC)c1OC (stereo not given),-9.24% (active)
16,COc1ccc(OC)c(/C=C2\Oc3cc(OCCN4CCCC4)ccc3C2=O)c1,98.9% (inactive)
17,Cc1ccc(O)c(NC(=O)c2cccc(Nc3ccnc(C(F)(F)F)c3)c2)c1,46% (inactive)
18,Cc1ccc2c(c1)CC(O)CC1C(=O)N(CCO)CC(=O)N21 (stereo not given),96% (inactive)
19,C/C(=C\CCc1ccsc1)CC/C=C(\C)CCCN1CCC(CO)CC1,-27.3% (active)
20,CN(C)CC(C)(C)C(=O)/C=C/c1ccccc1,-49% [25 µM] (active)

row,Structure (SMILES),growth
1,CN(C)c1ncc(/C=C2\SC(=S)N(Cc3ccccc3Cl)C2=O)s1,95.6% (inactive)
2,COc1ccc(NC(=O)c2cc3ccccc3nc2Nc2cc(OC)c(OC)c(OC)c2)cc1,75.2% (inactive)
3,CC1(C)C(N)=Nc2cc(OCCCN3Cc4ccc(OCCc5cn(CC(=O)N6CCC(CCN7CCCC7)CC6)nn5)cc4C3)c(OCC3CC3)cc21,108% (inactive)
4,C[N+](C)(C)CCCCCCCCCC[N+](C)(C)C,79.6% (inactive)
5,CCc1n(Cc2ccc3ccccc3n2)cc[n+]1Cc1ccc2ccccc2n1,-30.1% (active)
6,CC1Cc2c(Cl)ncnc2N(C)c2ccccc21 (stereo not given),-31.5% (active)
7,COc1ccc(/C(C)=N/NC(=O)CSc2nc3ccccc3c(=O)n2CCc2ccc(S(N)(=O)=O)cc2)cc1,33.8% (inactive)
8,C=C1C(=O)O[C@H]2[C@H]1CC/C(Cn1cc(CCC)nn1)=C\CC[C@@]1(C)O[C@@H]21,-31.7% (active)
9,COC(=O)C1(C)COP(=O)(NC23CC4CC(CC(C4)C2)C3)OC1 (stereo not given),110% (inactive)
10,CCCCc1nc(Cl)c(CO)n1Cc1ccc(-c2ccccc2-c2nn[nH]n2)cc1,96.4% (inactive)
11,C=C1C(=O)O[C@H]2[C@H]1CC/C(COC(=O)Nc1nc3ccccc3[nH]1)=C\CC[C@@]1(C)O[C@@H]21,36.9% (inactive)
12,COc1ccc(-c2ccccc2)cc1-c1c(Nc2cc(Cl)cc(Cl)c2O)c(=O)c1=O,-3.49% (active)
13,O=C1c2c(c3c4cccnc4[nH]c3c3ccc4ccccc4c23)C(=O)N1CCN1CCNCC1,87.1% (inactive)
14,O=C1C=C(O)C(=O)C=C1O,115% (inactive)
15,COC(=O)c1ccc(C(C)C)cc1,110% (inactive)
16,COc1cc(-c2nn(-c3ccccc3)cc2-c2ccnc(NCCNS(=O)(=O)c3ccc(Cl)cc3)n2)ccc1Cl,31.2% (inactive)
17,COc1cc(/C=C/c2cc(/C=C/c3ccc(O)c(OC)c3)n(C(N)=O)n2)ccc1O,-14.3% (active)
18,C=C(C)C(=O)O[C@H]1C[C@@]2(C)OC(=CC2=O)/C(C)=C\[C@H]2OC(=O)C(=C)[C@H]12,-52.5% (active)
19,CSc1nc2ccccc2cc1/C=[N+](\[O-])c1ccccc1,88% (inactive)
20,CCCCCCCCCCCCCCCCCC(=O)OCCCCCCC,114% (inactive)
